# Source: PubChem BioAssay (National Center for Advancing Translational Sciences (NCATS))
# Cycloheximide cs – Cycloheximide Counterscreen for Small Molecule Inhibitors of Shiga Toxin; cell reporter, cycloheximide protein synthesis inhibition counterscreen; max response, %; hit rate 12% among 300,000; in the data active = max response mostly above about 13%, no sharp cut-off; inactive = mostly below about 14%; also: read at 38.3 µM for the half of the compounds with a filed dose
# FBPA Giardia inh – qHTS Assay for Inhibitors of Fructose-1,6-bisphosphate Aldolase from Giardia Lamblia | hit rate 0.71% among 290,000 | purified Giardia FBPA | A8B2U2 | AID 2451, 2010 | Potency, µM (doses to about 59.6 µM), most hits filed as inhibitors; also: nearly all actives have a fitted effect of over 55% in size
# Target sequence (A8B2U2 whole entry, looked up): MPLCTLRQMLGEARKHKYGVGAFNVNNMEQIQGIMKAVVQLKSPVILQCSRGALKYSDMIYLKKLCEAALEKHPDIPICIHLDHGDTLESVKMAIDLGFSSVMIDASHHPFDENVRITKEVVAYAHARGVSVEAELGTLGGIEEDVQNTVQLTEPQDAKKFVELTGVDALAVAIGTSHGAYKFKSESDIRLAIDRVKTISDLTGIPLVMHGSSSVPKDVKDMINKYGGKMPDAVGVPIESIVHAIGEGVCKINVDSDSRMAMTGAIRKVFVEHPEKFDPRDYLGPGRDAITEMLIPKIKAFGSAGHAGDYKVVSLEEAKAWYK
#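 Giardia FBPA (40 nM reagent) was preincubated 10 min at RT with compound (up to 57.5 uM final), then substrate plus GAPDH/TPI/NAD/arsenate coupling system with diaphorase/resazurin was added; resorufin fluorescence (525/598 nm) was read after 20 min.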
# Pf growth 96h – Primary qHTS for delayed death inhibitors of the malarial parasite plastid, 96 hour incubation; Potency, µM (highest dose often 28.7 µM), actives largely listed as inhibitors; P. falciparum luciferase reporter growth, 96 h; hit rate 6.9% among 320,000
#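 Infected RBCs, 2% Hct / 0.05% parasitemia final; luciferase-reporter P. falciparum; cpd 96 h, 37 C, 5% CO2; luciferase detection reagent; luminescence.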
# Pf growth 48h – Primary qHTS for delayed death inhibitors of the malarial parasite plastid, 48 hour incubation | AID 504832, 2011 | hit rate 5.9% among 310,000 | P. falciparum luciferase growth in erythrocytes, 48 h | Potency, µM (titrated, usually from 28.7 µM), usual class: inhibitors
#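 Luciferase-expressing P. falciparum in infected erythrocytes (2% hematocrit, 0.1% parasitemia final) in RPMI 1640/0.5% Albumax were exposed to compound for 48 hours at 37 C, 5% CO2; growth read as luminescence.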
# Shiga toxin inh – A qHTS for Small Molecule Inhibitors of Shiga Toxin. Vero cells, Shiga toxin protein synthesis inhibition reporter. inhibition, % at 38.7 µM. hit rate 9.2% among 290,000. AID 2315, 2010; in the data active = inhibition mostly above about 28%, no sharp cut-off; inactive = mostly below about 43%
# NS1 inh – qHTS Assay for Inhibitors of Influenza NS1 Protein Function. hit rate 0.4% among 270,000. Potency, µM (series often up to 46.1 µM). AID 2326, 2010; calls by dose curve; also: actives are rising curves; nearly all actives have a fitted effect of over 50% in size
#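 Growth recovery, yeast-based: influenza A NS1 expressed in S. cerevisiae causes slow growth, and suppressors are detected by OD600. The parent strain without NS1 is used as positive control.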
# Hits are given with their value; . = inactive; ? = inconclusive; / = not tested or not shown; [ ] = dose if it differs, or a comment. Compounds with a hit are over-represented: about 21% of the library has one in this group of screens. Unless noted, calls follow the shape of the dose curve; as a rule, active = well fitted curve in the direction sought with a large enough effect; inconclusive = small, poorly fitted or top-dose-only effect, or another doubt; inactive = no such curve, though single readings can be large; an effect the other way counts as inactive or inconclusive.
SMILES,Cycloheximide cs,FBPA Giardia inh,Pf growth 96h,Pf growth 48h,Shiga toxin inh,NS1 inh
COc1ccnc(N2CCN(c3ccccc3)CC2)c1C#N,29,.,.,.,40,.
COc1ccc(C2Nc3cccc4cccc(c34)N2)cc1,.,.,.,?,.,.
Cc1ccc(/C=N/NC(=O)c2ccccn2)s1,49,.,.,.,44,.
CCc1ccc(N2CCN(S(=O)(=O)CC34CCC(CC3=O)C4(C)C)CC2)cc1 (stereo not given),.,.,.,?,.,.
O=C(CSc1ccc(-c2ccc(F)cc2)nn1)NCc1ccco1,.,.,?,.,.,.
COc1ccc(OC)c(N/C(N)=N/c2nc(C)cc(C)n2)c1,.,?,.,.,.,.
Cc1ccc2[nH]c3c(c2c1)CN(C(=O)CN1c2ccc(F)cc2CCC1C)CC3 (stereo not given),.,/,13µM,12µM,.,.
Cc1onc(-c2ccccc2)c1C(=O)O/N=C(\N)c1ccc([N+](=O)[O-])o1,.,.,12µM,?,.,.
CC1=C(C(=O)Nc2ccccc2C(=O)N2CCC(C)CC2)SCCO1,.,/,.,13.1µM,.,.
Cc1ccccc1C(=O)NC1CCN(Cc2nnnn2CCc2ccccc2)CC1,.,.,?,.,.,.
O=C(N/N=C/c1cccs1)c1cc(C2CC2)nc2ccccc12,.,.,.,.,.,.
CC(C)c1cccc2cc3c(nc12)-c1cccc(=O)n1C3,/,.,/,/,/,/
CC(C)=C(NC(=O)c1ccccc1)C(=O)N/N=C/c1ccc(O)cc1,31.2,.,?,.,.,.
COc1ccc(C(=O)N/C(=C\c2cn(S(=O)(=O)N(C)C)c3ccccc23)C(=O)NCCCN2CCOCC2)cc1,.,.,.,?,.,.
Cc1ccc(NCC(=O)N/N=C\c2ccc[nH]2)cc1,.,.,.,.,.,.
N[C@H]1[C@@H](C(=O)O)[C@H]2C=C[C@H]1C2,/,/,/,/,/,.
CC(C)(C)c1ccc(-c2nnc(N)s2)cc1,59,.,.,.,80,.
CC(C)[C@H](NC(=O)NCc1ccc(F)cc1)C(=O)O,.,.,.,.,.,.
Cc1ccc(C)c(-n2c(-c3ccc(Br)cc3)csc2=NC(=O)c2ccccc2F)c1,.,.,0.23µM,0.41µM,.,.
O=C1OC(N2C(=O)CC[C@H]2C(=O)Nc2ccc3c(c2)OCO3)c2ccccc21 (stereo not given in full),.,.,.,.,.,.
Cc1ccc(S(=O)(=O)N2CCCCC2)cc1NC(=O)CN1CC=C(c2ccccc2)CC1,.,.,10µM,?,.,.
COc1ccc(/C=N/Nc2nc(N)cc(Cl)n2)cc1OC,21,.,?,.,.,.
CNC(=S)NCCCc1ccccc1,.,.,5.2µM,.,.,.
COC(=O)c1ccc(COc2ccc(F)cc2)o1,28,.,?,.,53,.
O=[N+]([O-])c1ccc(/C=C/c2ccc3cccc(O)c3n2)cc1,60,.,.,/,98,.
SMILES,Cycloheximide cs,FBPA Giardia inh,Pf growth 96h,Pf growth 48h,Shiga toxin inh,NS1 inh
COc1cc(/C=N/n2c(-c3cc(C)[nH]n3)n[nH]c2=S)cc(OC)c1O,.,?,.,.,.,.
CCN(CC)c1ccc(/C=C(/C#N)C(=O)NCc2ccccc2)o1,49.8,.,?,.,101.6,.
c1ccc(OCCSc2nnnn2C2CCCCC2)cc1,30,.,.,.,95,.
N#Cc1ccc(CN2CCN(C(=O)CN3C(=O)NC4(CCCC4)C3=O)CC2)cc1,/,/,.,.,/,/
COc1ccc(S(=O)(=O)NCc2nc3nc(C)cc(C)n3n2)cc1OC,.,.,5.2µM,.,.,.
COc1ccccc1/C=N/N1C(=O)C(CC(=O)Nc2ccc([N+](=O)[O-])cc2OC)SC1=Nc1cccc(C)c1C (stereo not given),.,.,?,3.7µM,.,.
CCc1cc(=O)oc2cc(OCc3ccc(C(=O)O)o3)ccc12,15,.,.,.,.,.
CC1CCCCC12NC(=O)N(CC(=O)Nc1ccc3[nH]c(=O)[nH]c3c1)C2=O (stereo not given),/,/,.,.,/,/
COc1cccc(/C=N/NC(=O)CNC(=O)c2ccc3c(c2)OCCO3)c1O,.,.,.,.,.,.
COc1cccc(-n2nnc3c(=O)n(CC(=O)N4CCC(Cc5ccccc5)CC4)cnc32)c1,.,.,.,?,.,.
O=S(=O)(Nc1ccc2nc(-c3ccc(Br)o3)[nH]c2c1)c1ccccc1,40,.,?,.,.,.
CCCCCCCCCCn1c2c(c(=N)c3c1CCC3)CCC2,.,.,0.117µM,0.262µM,.,.
O=C(C1=C[C@@H](c2ccc(Br)cc2)C[C@@H](OCc2ccc(CO)cc2)O1)N1CCN(Cc2ccccc2)CC1,.,.,11.7µM,?,.,.
CCc1nnc(NC(=O)COc2ccc([N+](=O)[O-])cc2)s1,.,.,.,.,.,/
CC(C)CC(=O)NC(=S)Nc1nc(-c2cccc3ccccc23)cs1,.,.,13µM,.,.,.
Cc1ccccc1C(=O)NC(=S)NCCc1ccccc1,.,.,.,.,.,.
COc1ccc(CCNC(=O)c2ccc(CS(=O)Cc3ccc(C)cc3)o2)cc1OC (stereo not given),.,.,.,.,.,.
CC1=NN(c2ccccc2)C(=O)/C1=C/c1c(O)n(-c2ccc(F)c(Cl)c2)[nH]c1=O,17,.,?,.,.,.
COc1ccc(S(=O)(=O)N2CCCCC2)cc1NC(=O)CN(Cc1ccco1)Cc1ccco1,/,/,?,12µM,/,/
Cc1c(C(=O)NCCc2ccccc2)oc2ccc(S(=O)(=O)N3CCOCC3)cc12,15,.,.,?,.,.
Cc1ccc2c(c1)N(CC(=O)NCCCN1CCN(C)CC1)C(=O)CO2,.,/,.,.,.,.
NC(=O)COC(=O)C1CSC2(c3ccc(F)cc3)CCC(=O)N12 (stereo not given),.,.,.,.,.,.
COc1ccc(/C=C(\C#N)c2nc3ccc(C)cc3[nH]2)cc1Oc1ccc(C(F)(F)F)cc1[N+](=O)[O-],.,.,?,?,.,.
CCOC(=O)Cn1nnnc1C(C(C)C)N(Cc1cc2c(C)cc(C)cc2[nH]c1=O)C1CCCC1 (stereo not given),.,.,.,6.57µM,.,.
CCOC(=O)c1c(C)[nH]c(C(=O)COC(=O)c2ccccn2)c1C,37.7,.,.,.,99.6,.
Cc1cccc(N/N=C2/COC(C)(C)CC2=O)c1,78,.,.,.,133,.
Cc1cc(C)n2nc(CC(=O)NNC(=O)c3ccccc3Cl)nc2n1,.,.,.,.,.,.
Cc1nc(SCC(=O)c2ccccc2)c(C#N)c(-c2ccco2)c1C(=O)NCc1ccco1,.,?,?,9.28µM,.,.
C/C(CC(=O)Nc1c(C)cc(C)cc1C)=N\NC(=O)Cc1ccccc1,.,/,.,.,.,.
O=C(C[n+]1ccccc1)N/N=C/c1cccs1,.,.,.,.,.,/
